Data reported in the OligoGym collection.

Molecular target: CHRM2
Experiment: pooled miR-30 sensor sort-seq; sequence = guide strand
Conditions: shRNA
Note: reference of the scale not given here.

Question: TTGGCTTCACTATCCTTCCTTG was tested. Which sensor-assay potency score (higher = more potent) did it give?
Answer: -0.217

Question: How did the sensor-assay potency score (higher = more potent) turn out when TTAATGAGCACCATGACATTGT was run?
Answer: -0.0449

Question: Which sensor-assay potency score (higher = more potent) does the source give for TTCATCTCCATTCTGACCTGAA here?
Answer: 0.399

Question: With TTTTGTGGTCCGCTTGACTGGG as the sequence, how does the sensor-assay potency score (higher = more potent) read?
Answer: 0.0688

Question: For TTCTTGTCCTTCTTTATCCTGC, which sensor-assay potency score (higher = more potent) is on record?
Answer: -0.0112

Question: With TAGAAGGCTGCAATAGCCGTAC as the sequence, how does the sensor-assay potency score (higher = more potent) read?
Answer: -0.0525

Question: Which sensor-assay potency score (higher = more potent) does the source give for TACATGAGTCACTTTTTGGGGT here?
Answer: -0.152

Question: For ATAAGGACTTGTAAGAGCCAGG, which sensor-assay potency score (higher = more potent) is on record?
Answer: -0.765

Question: For TTCATAACTGAGGCATTGCTGA, which sensor-assay potency score (higher = more potent) is on record?
Answer: -0.852

Molecular target: CHRNA1
Experiment: as above
Conditions: shRNA

Question: With TTAGAACATCAGCAACTCCCTA as the sequence, how does the sensor-assay potency score (higher = more potent) read?
Answer: -0.4

Question: Which sensor-assay potency score (higher = more potent) does the source give for TTCATCCACATTGATGAGCTGT here?
Answer: -0.162

Question: For TAACACGTTTGATAAGTGCGAG, which sensor-assay potency score (higher = more potent) is on record?
Answer: -0.52

Question: For TAGGTCACGGAGTGCTTCCAGC, which sensor-assay potency score (higher = more potent) is on record?
Answer: -1.17

Question: For TAAGCAAAGAATACACTTCATT, which sensor-assay potency score (higher = more potent) is on record?
Answer: -1.02

Question: For TTGATGGCCACGACAGAGCCGT, which sensor-assay potency score (higher = more potent) is on record?
Answer: -0.893

Question: TTGTCTTGCTTTTCTCTGGATG was tested. Which sensor-assay potency score (higher = more potent) did it give?
Answer: -0.807

Question: TATAACAGCAATGACAATGCAA was tested. Which sensor-assay potency score (higher = more potent) did it give?
Answer: 0.464

Question: Which sensor-assay potency score (higher = more potent) does the source give for TACTGCTTCCTCTCTCTCCAAA here?
Answer: -0.987

Question: With ATTTACTTCATCCACATTGATG as the sequence, how does the sensor-assay potency score (higher = more potent) read?
Answer: -1.52

Question: For TAAGTATGGAATATAACACGTT, which sensor-assay potency score (higher = more potent) is on record?
Answer: -0.0814

Question: Which sensor-assay potency score (higher = more potent) does the source give for TAGACAAATCTTCCTCTCCTGC here?
Answer: -0.927

Question: For TTGACAATAGCAAAGTCACCAT, which sensor-assay potency score (higher = more potent) is on record?
Answer: -0.507

Question: How did the sensor-assay potency score (higher = more potent) turn out when TACTGCAGGAGCACTTTGGTGA was run?
Answer: 0.163

Question: Which sensor-assay potency score (higher = more potent) does the source give for TTCTTAGTAGGTACAAAACTGA here?
Answer: -0.855

Question: With TTTGTCTTGCTTTTCTCTGGAT as the sequence, how does the sensor-assay potency score (higher = more potent) read?
Answer: -0.428

Question: For TAGCAAAGTCACCATCTGCATT, which sensor-assay potency score (higher = more potent) is on record?
Answer: -1.03

Question: For TAGCTTTTAAAGATGGCTGGAG, which sensor-assay potency score (higher = more potent) is on record?
Answer: -0.126

Question: With TTGCAACGTACTTCCACTCTGC as the sequence, how does the sensor-assay potency score (higher = more potent) read?
Answer: 0.505

Question: Which sensor-assay potency score (higher = more potent) does the source give for ATTGATGAGCTGTATCAGCTGC here?
Answer: 0.306

Question: TACTTCATCCACATTGATGAGC was tested. Which sensor-assay potency score (higher = more potent) did it give?
Answer: -0.906
